# Pf apPOL inh = Pf-apPOL DNA polymerase inhibition; 210,000 tested, 0.25% active; inhibition, % at 10 µM; Recombinant Pf-apPOL, molecular beacon fluorescence, 1.5 h
# mHTT-CaM PPI inh = disrupts binding of mutant huntingtin to calmodulin; P42858; AlphaScreen His-mHTT/GST-CaM binding, luminescence; inhibition, % at 15 µM; 190,000 tested, 3.6% active; AID 1671202;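 note: 0% = both proteins with DMSO and 100% = one protein alone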
# Starred values were filed as active, the others as inactive; . = not tested or not shown. Most compounds without a hit are left out; they make up all but 3.6% or so of the library. Cut-off read from the data, not from the text of the source: active = inhibition above about 50%; inactive = the rest.
SMILES,Pf apPOL inh,mHTT-CaM PPI inh
CC[C@@H]1CC=C[C@H]2[C@H]1C(=O)N(Cc1ccccc1)[C@H]2c1ccc(C(F)(F)F)cc1,-4.0,70.9*
Cc1nc(-c2nnc(NC(=O)c3cc(Cl)cc(Cl)c3)o2)cs1,8.9,30.8
COc1ccc(C2CC(=O)Nc3n[nH]c(-c4ccccc4)c32)cc1OC (stereo not given),-4.8,8.7
COc1ccc(Cl)cc1NC(=O)N1CCc2cn(C)c3cccc(c23)C1,-3.1,18.0
NC(=NOC(=O)c1c(F)cccc1F)c1cccc(-n2cccc2)c1,-12.0,.
COc1ccc(C)cc1NC(=O)c1cc(C(C)C)n2nccc2n1,2.8,-16.0
CC(C)NC(=O)Cn1ccc2ccc(N3CCCCC3)nc21,-2.3,11.2
Cc1ccnc(NC(=O)c2ccc(-c3nc(-c4ccccc4)no3)cc2)c1,-3.1,-5.2
COc1cc(/C=C2\Sc3ccccc3C2=O)cc([N+](=O)[O-])c1O,0.2,81.0*
CCC(C(=O)O)N1C(=O)C(=Cc2cc(OC)c(OC)c(OC)c2)SC1=S (stereo not given),1.6,19.1
COc1ccc(C(NC(=O)CCc2ccccc2)c2ccc3cccnc3c2O)cc1OC (stereo not given),-3.5,100.0*
COCCNC(=O)C1CCN(Cc2cc3ccccc3n2Cc2ccccc2C)CC1,2.7,59.9*
COc1ccc(C(=O)COc2ccc3c(c2)OC(=CC2=Cc4ccccc4OC2)C3=O)cc1OC,-6.1,57.6*
Cc1ccc(C(=O)Nc2nnc3ccccn23)cc1,-7.5,24.0
Oc1cccc2ccc(/C=C/c3cc4c(cc3Cl)OCO4)nc12,-7.1,56.0*
O=C(NCC1CCN(C2CCCC2)CC1)C(=O)NCC(F)(F)F,0.9,-7.2
O=C(C[n+]1ccc2ccccc2c1)c1cccc([N+](=O)[O-])c1,-4.2,17.0
CCCn1c(C2CCN(C(=O)Nc3ccc(C)c(F)c3)C2)nc2cccnc21 (stereo not given),-7.8,1.8
CC(=O)N1c2ccccc2NC2=C(C(=O)CC(C)(C)C2)C1c1ccc([N+](=O)[O-])o1 (stereo not given),1.1,1.6
O=C(c1cc(-c2ccncc2)nc2ccccc12)n1ccnc1,-2.2,-5.0
O=S(=O)(c1ccccc1)c1nc(C(c2ccccc2)c2ccccc2)oc1N1CCOCC1,2.5,26.0
Cc1ccccc1Nc1nccc(C2CCCN(C(=O)c3ccoc3)C2)n1 (stereo not given),-4.5,20.3
CCc1ccccc1NC(=O)CCS(=O)(=O)c1ccc(Br)s1,-13.1,-6.0
CCCC1c2cccn2CCN1C(=O)Nc1ccc(F)c(Cl)c1 (stereo not given),-1.6,82.5*
CCc1nn2cc(-c3ccc(Cl)cc3)nc2s1,-8.1,-9.0
SMILES,Pf apPOL inh,mHTT-CaM PPI inh
Cc1ccc(NC(=O)N2CCCC2c2cc(C(C)C)no2)cc1 (stereo not given),-2.1,-1.3
O=[N+]([O-])c1ccc(C=Nc2ccc(S(=O)(=O)Nc3nccs3)cc2)cc1,1.4,62.0*
COc1cccc(C2CC(c3ccc(Br)cc3)Nc3ncnn32)c1OC (stereo not given),-7.5,51.0*
CCOc1ccc(NC(=O)C2CC(=O)N(CCc3c[nH]c4ccc(Cl)cc34)C2)cc1 (stereo not given),1.8,99.3*
Cc1ccc(CN2CCc3nc(Nc4ccc5c(c4)OCCO5)ncc3C2)cc1,-1.6,72.5*
CC(=O)NC1=NN(C(C)=O)C(C)(c2ccc(F)cc2)S1 (stereo not given),5.2,0.0
CC(=O)Nc1nonc1N1C(=N)S/C(=C\c2ccc(-c3ccccc3F)o2)C1=O,-0.4,15.0
Cc1ccc(CNC(=O)C2(C)CCCN(C(=O)c3cccc(Br)c3)C2)cc1 (stereo not given),-1.5,-5.0
CCCC(=O)Nc1ccc(NC(=O)c2ccc(C)cc2)cc1,-4.5,5.1
Cc1ccc2[nH]cc(CCN3CC(C(=O)Nc4ccc(F)cc4)CC3=O)c2c1 (stereo not given),0.8,10.3
CC(=O)NC(C)(C)c1cnnn1-c1nonc1N (tested in a mixture with another compound),.,-0.3
CCc1ccccc1N(CC)C(=O)C1CCCN(c2ncnc3c2nc2n3CCCCC2)C1 (stereo not given),0.5,4.3
COc1cccc(C2N(c3ccc(Cl)c(Cl)c3)C(=O)C3CCCN32)c1OC (stereo not given),-3.9,100.1*
CC1CCCC(Nc2ccc(N3C(=O)C4C5C=CC(C5)C4C3=O)cc2[N+](=O)[O-])C1C (stereo not given),-19.1,55.0*
CCOC(=O)Oc1ccc2c(=O)c(-c3ccc(OC)cc3)c(C)oc2c1,0.7,6.0
COc1ccc(CC(=O)N2CCc3ccccc3C2)cc1,-5.4,3.8
COCCn1cc2c3c(cccc31)CN(C(=O)c1cc(Cl)ccc1OC)CC2,0.5,70.8*
COc1ccc(-c2noc(C3CCCN3C(=O)c3ccc(F)cc3)n2)cc1 (stereo not given),-2.5,-1.1
COc1ccc(CC(=O)N2CCc3c(c(C(=O)NCc4ccc(F)cc4)nn3C)C2)cc1,-6.1,73.9*
O=C(c1cccc(Cl)c1)N1CCC(Cn2c(C(F)(F)F)nc3ccccc32)CC1,-1.3,-10.0
Cc1cccc(COC[C@H](CC(C)C)N2CCN(C(=O)c3ccc(C(F)(F)F)cc3)CCC2=O)c1,-2.2,90.3*
COc1ccc2[nH]cc(CN3CCC(C(=O)NC(C)c4ccc(F)cc4)CC3)c2c1 (stereo not given),1.4,68.0*
